Source: PubChem BioAssay
Pf Dd2 inh = inhibitors of Plasmodium falciparum Dd2 growth. P. falciparum Dd2 growth, SYBR Green, 72 h. Potency, µM (series often up to 28.9 µM), most hits filed as inhibitors. 120,000 tested, 4.3% active. AID 1347417; active means well fitted inhibition curve with a large enough effect; further: nearly all actives have a fitted effect of over 65% in size
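Readout: SYBR Green fluorescence, 485 nm excitation, 535 nm emission, after ~16 h lysis at 37C. Before that, Dd2-infected red cells (2.5% hematocrit) grew 72 h with compound, 29 uM top final concentration.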
Large screens that a line does not name were inactive. Many of the other results were omitted from the sample, so hits are more common in it than they were.

CCCCn1c(SCC(=O)NCc2ccc(C)cc2)nc2c(sc3ccccc32)c1=O	none
COCCn1c(C)nnc1-c1cc(-c2cccc(OC(F)(F)F)c2)ccn1	none
CN(c1ncnc2c1c(-c1ccccc1)cn2-c1ccc(F)cc1)C1CCCCC1	none
CN(C)C(=O)c1cccnc1OC1CCN(C(=O)NCCc2ccccc2)C1 (stereo unspecified)	none
Cc1ccc(-n2ncc(C(=O)NCCN3CCCC3)c2C2CCN(C(=O)OC(C)(C)C)CC2)cc1C	none
COC(=O)N1CCCCC(NC(=O)CCCc2nc(-c3ccccc3C)no2)C1 (stereo unspecified)	none
Cc1ccccc1C(=O)Nc1ccc2nc(SCCOc3ccccc3)sc2c1	none
CCOc1ccc(C(=O)c2cn(Cc3ccc(OC)cc3)c3cc(OC)c(OC)cc3c2=O)cc1	Pf Dd2 inh 10µM
CN(Cc1ccc(-c2ccccc2)cc1)Cc1ccc(C(F)(F)F)cc1	none
CC(C)C(=O)N1CCOC[C@H](Oc2ccc(C(F)(F)F)cc2)C1	none
COc1cc(NC(=O)CCc2nc(-c3cccs3)no2)cc(OC)c1OC	none
COc1cccc(CN2CCc3c(cc(C(=O)Nc4ccccc4)n3C)C2)c1	Pf Dd2 inh 1.1µM
O=C(c1ccc2c(c1)N(Cc1cccc(Cl)c1)C(=O)c1ccccc1S2(=O)=O)N1CCCCC1	none
COc1cccc(C(=O)NCC2CCCN(C/C(C)=C/c3ccccc3)C2)c1OC (stereo unspecified)	none
COC(=O)c1cc2n(n1)CCN(C(=O)CNS(=O)(=O)c1cccs1)C2	none
CC(Nc1ccc(-c2nc(-c3cccnc3)no2)cc1[N+](=O)[O-])c1ccccc1 (stereo unspecified)	none
O=C(OCc1ccccc1)N1CCOCC12CCN(Cc1ccncc1)CC2	none
Cc1ccc(CNC(=O)c2ccc3c(c2)c(C)c(C)n3Cc2ccccc2)o1	none
CN(Cc1ccc(-c2ccccc2)cc1)Cc1cccc(C(F)(F)F)c1	none
O=C1c2cnc(-c3ccc(Oc4ccccc4)cc3)nc2OCCN1CC1CC1	Pf Dd2 inh 2.8µM
CCOC(=O)N1CCc2c(sc3c2c(=O)n(Cc2ccccc2)c(=O)n3Cc2c(F)cccc2Cl)C1	Pf Dd2 inh 3.2µM
Cc1cccc(NC(=O)Cn2c(=O)n(CCCCCC(=O)NCc3ccccc3)c(=O)c3sccc32)c1	none
O=C(Nc1ccc(Cl)cc1Cl)c1cccn2cncc12	Pf Dd2 inh 13µM
CCOc1ccc(NC(=O)c2c(NCc3sccc3C)sc3c2CCCCC3)cc1	Pf Dd2 inh 11µM
Cc1ccc(C2Cn3nnc(C(=O)N4CCN(C(=O)c5ccc(F)cc5)CC4)c3CO2)cc1 (stereo unspecified)	none
O[C@@H]1C[C@@H](c2nc(-c3ccc4c(c3)OCO4)no2)N(CC2CC2)C1	none
CCOC(=O)CSc1nc2sc3c(c2c(=O)n1Cc1ccccc1)CC(C(C)C)OC3 (stereo unspecified)	none
N#Cc1ccccc1CN1CCCCCCNC(=O)[C@@H]2C[C@@H](C(=O)N3CCc4ccccc4C3)C[C@@H]21	Pf Dd2 inh 3.2µM
CCNC(=O)N[C@H]1CO[C@H]2[C@@H]1OC[C@@H]2Nc1nccc(-c2ccc(OC)cc2)n1	none
CC(C)NC(=O)[C@H]1CN2CC[C@H]1C[C@@H]2Cn1cc(-c2ccccn2)nn1	none
CN1CCN(c2nc3c(s2)CN(C(=O)CCC2CCCC2)CC3)CC1	none
CNc1cc(C(=O)N[C@H](c2cccs2)C2CC(O)C2)ccn1 (stereo partly specified)	none
CCOc1cc(-c2nnc(SCC(=O)NCc3ccc(C)cc3)nc2-c2ccc(OC)c(OCC)c2)ccc1OC	none
CCc1cc(=O)n(CC(=O)Nc2cc(OC)c(OC)c(OC)c2)c(N2CCOCC2)n1	none
CCOC(=O)C1=C(C)N=C2SC=C(CC(=O)NC(C)CC)N2C1c1cccc([N+](=O)[O-])c1 (stereo unspecified)	none
COc1cc(OC)c(NC(=O)Cn2nc(C)n3cccc3c2=O)cc1Cl	none
COC(=O)C1=C(C)N=C2SC=C(CC(=O)N3CCCC3)N2C1c1ccc(C)cc1C (stereo unspecified)	none
COC[C@H]1CCCN1Cc1cn(-c2ccccc2C)nc1-c1ccc(OC)c(F)c1	none
CC1N=C2c3ccccc3N=C(SCC(=O)NCCc3ccc(Cl)cc3)N2C1=O (stereo unspecified)	none
COC(=O)CNC(=O)C1CN(c2cccc(Cl)c2)C(=O)N1 (stereo unspecified)	none
CC(C)c1nc2c(c(-c3ccc(O)cc3)n1)CN(Cc1cccc(C(F)(F)F)c1)CC2	Pf Dd2 inh 2.5µM
O=c1[nH]nc2n1CCC(NS(=O)(=O)c1ccc3c(c1)CCC3)CC2 (stereo unspecified)	none
CCc1ccccc1NC(=O)CSc1nc(-c2ccccc2OC)nc2c1Cc1c(CO)cnc(C)c1O2	none
Cc1cccc(Cn2cc(S(=O)(=O)c3cccc(C)c3)c(=O)c3cc(F)c(N4CCOCC4)cc32)c1	none
O=C(Cc1cccc(Cl)c1)N1CCC(n2cc(-c3nc(-c4ccccc4)no3)nn2)C1 (stereo unspecified)	none
CC(C)=CCC1(CO)CCCN(Cc2cc(=O)n3cc(C)sc3n2)C1 (stereo unspecified)	none
CCOc1ccc(CC(=O)NC2CCCN(c3cc(-c4ccc(F)cc4)[nH]n3)C2)cc1OCC (stereo unspecified)	none
CN(C)C(=O)c1ccc(OC2CCN(C(=O)C3CCCCC3)CC2)nc1	none
COc1ccc(-c2nc3cnccn3c2NCCC(=O)N2CCCC(C)C2)cc1 (stereo unspecified)	none
Cc1cccc(-c2ccc(CN)cc2)c1	Pf Dd2 inh 11.2µM
CCn1ccc(C(=O)N2CCC3(CC2)NCCc2c3[nH]c3ccccc23)n1	none
CCOC(=O)c1cccc(NC(=O)c2ccc3c(c2)nnn3CC)c1	none
CN(Cc1nc2ccc(F)cc2[nH]1)c1cc(C2CC(O)C2)ncn1 (stereo unspecified)	none
CC(=O)N1CCN(C[C@@H]2C=C(C)[C@H](Cc3nnc(-c4cccnc4)o3)C[C@H]2C(C)C)CC1	Pf Dd2 inh 7.94µM
CC1=C[C@@H](CN2CCN(CCO)CC2)[C@H](C(C)C)C[C@H]1Cc1nnc(C)o1	none
CCc1ccc(C(=O)N2CCN(c3cc(-c4ccc(OC)cc4)[nH]n3)CC2)cc1	none
CC(C)C[C@@H]1N[C@H](C(=O)NC2CCC2)Cc2cn(Cc3nccn3C)c3cccc1c23	Pf Dd2 inh 10µM
COc1ccc(CN(Cc2ccco2)c2cnc(S(C)(=O)=O)nc2C(=O)Nc2ccc(C)c(Cl)c2)cc1	Pf Dd2 inh 10µM
COc1ccc(CCNC(=O)c2ccc3c(c2)CCN3S(=O)(=O)c2ccccc2)cc1	none
COc1ccccc1NC(=O)C1=C(C)Nc2nc(SCc3ccccc3F)nn2C1c1ccncc1 (stereo unspecified)	none
CC(C)NC(=O)N1Cc2ccccc2OC2(CCN(C(=O)c3ccc4[nH]ccc4c3)CC2)C1	Pf Dd2 inh 10µM
CCN1C(=O)CCN(C(=O)C2(c3ccccc3)CC2)CC12CCOCC2	none
Cc1nn(-c2ccccc2)c(C)c1[C@@H]1C=C[C@@H](NC(=O)CC(C)(C)CC(=O)O)C1	none
COc1ccccc1CNC(=O)CCC1CCCN(S(=O)(=O)c2ccccc2F)C1 (stereo unspecified)	none
CCN1C(=O)c2ccccc2S(=O)c2ccc(C(=O)NCc3ccc(C)cc3)cc21 (stereo unspecified)	none
